Compounds without any hit were thinned out: in the full panel of roughly 79,000, 15% have a hit. Values without a mark were called inactive. Calls of active or inactive are those of the source. Rule as the data show it: active = growth inhibition above about 70%; inactive = the rest.

This test is described as follows: NCI Yeast Anticancer Drug Screen. Data for the mec2-1 strain (AID 157). As to conditions: S. cerevisiae mec2-1 strain, at 11.0 µM, hits give high values. The essentials: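 Readout is yeast growth inhibition, normalised to vehicle-treated controls, in the mec2-1 strain exposed to compound.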
As for `CS(=O)(=O)SCc1ccc([N+](=O)[O-])cc1`, the growth inhibition was 85% (active).
As for `Cc1csc(=S)n1OC(=O)NC1CCCCC1`, the growth inhibition is 99% (active).
Under `CCOc1ccc(NC(=O)C2=C(C)NC(C)=C(C(=O)Nc3ccc(OCC)cc3)C2c2cccc([N+](=O)[O-])c2)cc1` stands 1%; under `CC(C)(C)N=C(NO)c1ccccc1`, 2%; under `CCCCC/C(=C(\C#N)C(=O)OCC)c1ccccc1`, -3%.
Consider `O=C(NCCCl)Sc1ccc(Cl)cc1`, for which the growth inhibition is -10%.
As for `O=C1Nc2ccc(Br)cc2C1=Nc1ccc2c(c1)OCO2`, the growth inhibition was -54%.
With `CCC(C)OC(=O)Nc1ccc(C)c(NC(=O)OC(C)CC)c1` (centres undefined) the figure was -2%; with `O=C(O)c1cc2ccc(Cl)cc2c(O)c1C1=CCCCC1`, 22%; with `CN(C)Cc1cc(N=Nc2ccc(Cl)cc2)ccc1OC(=O)c1ccccc1`, -2%.
Regarding `CN1CCN(C(=O)/C=C/C(=O)c2ccccc2)CC1`, the growth inhibition is 35%.
As for `CCCC/C=C/C(C)(C(=O)OCC)C(=O)OCC`, the growth inhibition is -1%.
In the case of `Cc1nc(-c2cc3cc([N+](=O)[O-])ccc3oc2=O)cs1`, the growth inhibition is 3%.
Take `Cc1nc2ccccc2nc1NNc1ccccc1`: the growth inhibition is 9%.
Under `CN(C)[C@@H]1C(=O)C(C(N)=O)=C(O)[C@@]2(O)C(=O)C3=C(O)c4c(O)cccc4C[C@H]3C[C@@H]12` stands 1%.
On to `COc1ccc(NC(=O)CC2SC(=Nc3ccccc3C)NC2=O)c([N+](=O)[O-])c1` (centres undefined), for which the growth inhibition was 4%.
As to `COc1cc(O)c2c(c1O)C(=O)c1cc(C)ncc1C2=O`, the growth inhibition is 9%.
For `CSc1nnc(SC)nn1`, the growth inhibition is 16%.
In the case of `COc1cc(/C=C2\CCC/C(=C\c3ccc(O)c(OC)c3)C2=O)ccc1O`, the growth inhibition was 1%.
Take `CN(C)CCNC(=O)c1cccc2cc([N+](=O)[O-])ccc12`: the growth inhibition is 20%.
As to `CCC(C)(C)c1ccc(Oc2cccc(C(=O)O)c2)cc1`, the growth inhibition was 25%.
As to `CCCCCCSc1ncnc2[nH]ncc12`, the growth inhibition is 0%.
Under `CC(=O)Nc1ccc(/C=C/[N+](=O)[O-])cc1` stands 14%.
Turning to `CCOC(=O)c1[nH]n(-c2ccccc2)c(=O)c1C=NC(=S)C(N)=S`, the growth inhibition is -12%.
Take `CCCC(O)C1CC(C(C)C)CCC1C` (centres undefined): the growth inhibition is 5%.
For the compound `O=[n+]1c2ccccc2n([O-])c2cc(Br)ccc21`, the growth inhibition is 92% (active).
As for `CN(C)CCNC(=O)c1cccc2c1Oc1c(cccc1[N+](=O)[O-])O2`, the growth inhibition is -20%.
For the compound `Nc1ncc(-c2ccc(Br)cc2)s1`, the growth inhibition was -15%.
Regarding `Cc1cc2cc3cc(C)c(N)cc3nc2cc1N`, the growth inhibition was 13%.
Take `CC12C(=O)OC(=O)C(c3ccccc31)c1ccccc12`: the growth inhibition was -5%.
For `c1ccc2c(OCC3CO3)cccc2c1` (centres undefined), the growth inhibition is 10%.
Consider `CCOC(=N)c1ccc(O)c(OC)c1`, for which the growth inhibition is 2%.
Take `Nc1cc(N)c(N=Nc2cccc3c(S(=O)(=O)O)cccc23)cc1N=Nc1cc([N+](=O)[O-])ccc1O`: the growth inhibition is -11%.
`COC(=O)Oc1cc(Cl)c(Cl)cc1Cl`: the growth inhibition was 3%.
With `O=C(O)C1CC(c2ccccc2)=NN1c1ccccc1` (centres undefined) the figure was -42%; with `COc1cc([C@@H]2c3cc4c(cc3[C@@H](Nc3ccc(NC(=O)c5cc([N+](=O)[O-])cn5C)cc3)[C@H]3COC(=O)[C@H]23)OCO4)cc(OC)c1O`, 42%.
As for `O=C(O)c1ccccc1/C=N/N=C1c2ccccc2-c2ccccc21`, the growth inhibition is -2%.
Under `O=C1CC(=O)c2ccccc21` stands 4%.
In the case of `Nc1ncnc2c1ncn2C1OC(CO)CC1O` (centres undefined), the growth inhibition was 7%.
